Assay [1] concerns the target Myc proto-oncogene protein (Homo sapiens) (UniProt P01106). Put plainly: ATG_Myc_CIS: Attagene CIS-FACTORIAL HepG2 Assay for human Myelocytomatosis (Myc) Proto-Oncogene Transcription Factor (AID 2282990). Particulars: HepG2, Attagene cis-reporter transcription factor activity; actives raise or lower the signal. In a few lines:
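Read-out: fluorescent reporter mRNA fragments resolved by capillary electrophoresis after RT-PCR. Human HepG2 liver cells carried transfected cis-element reporter units and were dosed for 24 h. Gain or loss of signal fitted relative to DMSO baseline.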

The nature of assay [2]: ATG_NRF2_ARE_CIS: Attagene CIS-FACTORIAL HepG2 Assay for human Nuclear Factor Erythroid 2 Related Factor 2 (NFR2) response to Antioxidant Response Elements (ARE) (AID 2282992). Particulars: HepG2 Attagene ARE/NRF2 reporter, transcription factor activity; actives raise or lower the signal. In a few lines: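 Using transiently transfected HepG2 cells exposed for 24 h, reporter mRNA levels were determined by RT-PCR with fluorescent primer extension and capillary electrophoresis, analysed for gain or loss of signal against DMSO.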

The nature of assay [3]: BSK_3C_TissueFactor: BioMAP Diversity Plus: 3C Assay for Tissue Factor Biomarker Activity (AID 2282997). Particulars: BioMAP 3C HUVEC, tissue factor biomarker readout; actives raise or lower the signal. Put shortly:
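Readout: Tissue Factor ELISA. Cells: human primary umbilical vein endothelium. Time: 24 h after dosing. Analysis: bidirectional fit, DMSO baseline.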

A short description of assay [4]: BSK_3C_uPAR: BioMAP Diversity Plus: 3C Assay for Urokinase-type plasminogen activator receptor (uPAR) Biomarker Activity (AID 2282998). Particulars: BioMAP 3C HUVEC, uPAR biomarker ELISA; actives raise or lower the signal. In a few lines: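 Dose primary human umbilical vein endothelial cells, incubate 24 h, measure cell-surface uPAR by ELISA, then fit the signal in both directions against the DMSO negative control.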
A general note: ELISA stands for enzyme-linked immunosorbent assay.

Assay [5] is described as follows: BSK_3C_VCAM1: BioMAP Diversity Plus: 3C Assay for Vascular cell adhesion molecule 1 (VCAM1) Biomarker Activity (AID 2282999). Particulars: BioMAP 3C HUVEC, VCAM1 ELISA, cytokine-stimulated; actives raise or lower the signal. In a few lines:
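HUVEC primary cells, 24 h compound exposure; VCAM-1 by ELISA; gain/loss of signal fitted bidirectionally vs DMSO baseline.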

Assay [6] in a line: BSK_4H_Eotaxin3: BioMAP Diversity Plus: 4H Assay for Eotaxin 3 Biomarker Activity (AID 2283000).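 On outcome: CCL26 protein level quantified by ELISA in parallel with SRB cytotoxicity check.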 The settings on record: primary human endothelial cells (HUVEC); actives raise or lower the signal. Put shortly:
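HUVEC, 24 h post-dose, ELISA for Eotaxin-3/CCL26. Gain or loss of signal fitted bidirectionally vs DMSO baseline.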

For assay [7], the target named is human Peroxisome Proliferator-activated Receptor delta (PPARd), PPARD (gene 5467) (UniProt Q03181). As to the kind of experiment: ATG_PPARd_TRANS: Attagene TRANS-FACTORIAL HepG2 Assay for human Peroxisome Proliferator-activated Receptor delta (PPARd) (AID 2283002; active means hit-call score of the fitted dose curve at least 0.9, where 1 is the maximum). In a few lines: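 Read-out: reporter mRNA induction, quantified by fluorescent RT-PCR products resolved by capillary electrophoresis. Human HepG2 liver cells carried transiently transfected Gal4-UAS reporter constructs with chimeric NR-Gal4 fusions. Cells were dosed for 24 h; DMSO served as baseline.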
Sequence of human Peroxisome Proliferator-activated Receptor delta (PPARd), PPARD (gene 5467) (Q03181 whole entry, looked up, the tested form may be a part): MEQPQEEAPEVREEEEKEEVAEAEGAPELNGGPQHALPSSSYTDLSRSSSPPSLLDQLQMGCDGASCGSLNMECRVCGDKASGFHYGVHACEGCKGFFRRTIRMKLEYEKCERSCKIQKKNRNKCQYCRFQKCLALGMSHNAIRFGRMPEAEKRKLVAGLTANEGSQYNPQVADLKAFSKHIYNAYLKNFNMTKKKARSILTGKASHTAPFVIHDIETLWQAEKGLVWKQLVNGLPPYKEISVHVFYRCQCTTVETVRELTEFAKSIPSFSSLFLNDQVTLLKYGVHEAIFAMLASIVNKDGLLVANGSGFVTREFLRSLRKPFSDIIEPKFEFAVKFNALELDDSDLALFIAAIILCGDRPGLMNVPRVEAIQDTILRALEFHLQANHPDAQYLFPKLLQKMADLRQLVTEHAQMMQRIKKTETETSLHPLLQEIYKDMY

Read-out in assay [8]: Intercellular Adhesion Molecule 1 (ICAM1), ICAM1 (gene 3383)
As to the kind of experiment: BSK_3C_ICAM1: BioMAP Diversity Plus: 3C Assay for Intercellular Adhesion Molecule 1 (ICAM1) Biomarker Activity (AID 2283003). The settings on record: primary human endothelial cells (HUVEC); actives raise or lower the signal. In a few lines: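 ELISA readout of ICAM1 in human umbilical vein endothelial cells in the 3C system, taken 24 h post-dose. Gain or loss of signal versus DMSO was fitted in both directions, with SRB total-protein staining run in parallel.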

Assay [9] concerns the target Retinoic acid receptor alpha (Homo sapiens) (UniProt P10276). Put plainly: ATG_RARa_TRANS: Attagene TRANS-FACTORIAL HepG2 Assay for human Retinoic Acid Receptor alpha (RARa) (AID 2283005; active means hit-call score of the fitted dose curve at least 0.9, where 1 is the maximum). Put shortly:
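HepG2 transiently transfected with multiplex GAL4-UAS reporter units including a human RARa–GAL4 chimera; 24 h compound exposure. Reporter mRNA quantified by RT-PCR, 6-FAM labeling and capillary electrophoresis; gain of signal versus DMSO.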

Assay [10] is described as follows: BSK_3C_Proliferation: Cell Proliferation Assessment in the BioMAP Diversity Plus: 3C Assay (AID 2283006).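 On AC50: potency may reflect either rise or fall in cell number versus DMSO.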 Particulars: primary human endothelial cells (HUVEC). In a few lines:
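Proliferation as total protein: sulforhodamine B (0.1%) stain of TCA-fixed subconfluent human umbilical vein endothelial cells, absorbance 560 nm, 48 h after dosing. Activity fitted in both directions against DMSO baseline.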

For assay [11], the target named is Nuclear receptor subfamily 1 group I member 2 (Homo sapiens) (UniProt O75469). Put plainly: ATG_PXR_TRANS: Attagene TRANS-FACTORIAL HepG2 Assay for human Pregnane X Receptor (PXR) (AID 2283008; active means hit-call score of the fitted dose curve at least 0.9, where 1 is the maximum). Put shortly: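 Multiplexed TRANS reporter panel in HepG2; this component tracks PXR-Gal4-driven reporter mRNA after 24 h dosing, measured by RT-PCR with capillary electrophoresis fluorescence, fitted against DMSO.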
Sequence of Nuclear receptor subfamily 1 group I member 2 (Homo sapiens) (O75469 whole entry, looked up, the tested form may be a part): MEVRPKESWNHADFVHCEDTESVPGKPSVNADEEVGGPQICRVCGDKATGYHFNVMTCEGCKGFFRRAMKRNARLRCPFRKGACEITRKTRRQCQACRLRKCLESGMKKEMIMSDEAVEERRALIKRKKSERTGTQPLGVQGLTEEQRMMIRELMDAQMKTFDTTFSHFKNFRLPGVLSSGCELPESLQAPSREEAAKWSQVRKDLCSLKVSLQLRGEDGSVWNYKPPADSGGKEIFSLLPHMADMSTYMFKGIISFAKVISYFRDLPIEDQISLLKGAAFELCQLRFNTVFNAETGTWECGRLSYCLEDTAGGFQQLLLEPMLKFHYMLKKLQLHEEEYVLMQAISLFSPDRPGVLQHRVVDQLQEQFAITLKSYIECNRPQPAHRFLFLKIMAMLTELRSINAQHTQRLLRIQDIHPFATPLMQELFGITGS

Assay [12] addresses human RAR-related Orphan Receptor beta (RORb), RORB (gene 6096) (UniProt Q92753). Put plainly: ATG_RORb_TRANS: Attagene TRANS-FACTORIAL HepG2 Assay for human RAR-related Orphan Receptor beta (RORb) (AID 2283010; active means hit-call score of the fitted dose curve at least 0.9, where 1 is the maximum). In a few lines:
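Read-out is reporter mRNA induction, quantified by RT-PCR with fluorescent capillary electrophoresis, 24 h post-dose in transiently transfected HepG2 expressing exogenous NR-Gal4 chimera. Activity fitted upward versus DMSO.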

The target in assay [13] is human RAR-related Orphan Receptor gamma (RORg), RORC (gene 6097) (UniProt P51449). Put plainly: ATG_RORg_TRANS: Attagene TRANS-FACTORIAL HepG2 Assay for human RAR-related Orphan Receptor gamma (RORg) (AID 2283011; active means hit-call score of the fitted dose curve at least 0.9, where 1 is the maximum). In a few lines:
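Readout: reporter transcript induction (RT-PCR, fluorescent primer extension, capillary electrophoresis) after 24 h compound exposure of transiently transfected HepG2 cells carrying a RORg-Gal4 chimera and GAL4-UAS reporters; DMSO served as baseline, with increasing signal fitted.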

Assay [14] addresses Cellular tumor antigen p53 (Homo sapiens) (UniProt P04637). As to the kind of experiment: ATG_p53_CIS: Attagene CIS-FACTORIAL HepG2 Assay for human p53 Transcription Factor (AID 2282994). Particulars: HepG2 p53 cis-element reporter, Attagene mRNA; actives raise or lower the signal. In a few lines:
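In HepG2 cells, reporter transcription units under cis-regulatory promoters were transiently introduced. Following 24 h treatment, RNA was processed to labelled, digested cDNA fragments read by capillary electrophoresis; fitting was bidirectional versus DMSO.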

The target in assay [15] is human Retinoic Acid Receptor beta (RARb), RARB (gene 5915) (UniProt P10826). As to the kind of experiment: ATG_RARb_TRANS: Attagene TRANS-FACTORIAL HepG2 Assay for human Retinoic Acid Receptor beta (AID 2283004; active means hit-call score of the fitted dose curve at least 0.9, where 1 is the maximum). In a few lines: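 HepG2 cells transiently transfected with multiplexed GAL4-UAS reporter units expressing chimeric NR–Gal4 fusions; 24 h compound exposure. Reporter mRNA quantified by RT-PCR, 6-FAM labelling, HpaI digestion and capillary electrophoresis; gain-of-signal fitted against DMSO baseline.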
Sequence of human Retinoic Acid Receptor beta (RARb), RARB (gene 5915) (P10826 whole entry, looked up, the tested form may be a part): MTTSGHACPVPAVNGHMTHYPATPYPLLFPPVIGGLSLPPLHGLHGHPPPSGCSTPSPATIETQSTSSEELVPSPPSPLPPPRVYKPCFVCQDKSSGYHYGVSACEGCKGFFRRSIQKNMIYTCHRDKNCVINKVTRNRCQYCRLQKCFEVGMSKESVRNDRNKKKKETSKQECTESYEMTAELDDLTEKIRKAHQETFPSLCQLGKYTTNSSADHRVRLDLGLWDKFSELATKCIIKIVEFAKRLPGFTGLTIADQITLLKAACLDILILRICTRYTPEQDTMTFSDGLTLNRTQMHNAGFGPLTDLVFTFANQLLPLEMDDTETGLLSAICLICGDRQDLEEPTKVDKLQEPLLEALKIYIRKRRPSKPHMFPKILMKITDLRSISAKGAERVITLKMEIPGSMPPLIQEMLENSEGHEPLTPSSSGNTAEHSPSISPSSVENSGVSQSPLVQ

Assay [16] concerns the target human Retinoic Acid Receptor gamma (RARg), RARG (gene 5916) (UniProt P13631). Put plainly: ATG_RARg_TRANS: Attagene TRANS-FACTORIAL HepG2 Assay for human Retinoic Acid Receptor gamma (RARg) (AID 2283009; active means hit-call score of the fitted dose curve at least 0.9, where 1 is the maximum). Put shortly:
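Transactivation of exogenous RARg-Gal4 fusion measured as reporter transcript induction after 24 h in transfected HepG2 cells. RNA reverse-transcribed, amplified, fluorescently labeled and resolved by capillary electrophoresis; increase relative to DMSO.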

In assay [17] the target is Peroxisome proliferator-activated receptor gamma (Homo sapiens) (UniProt P37231). As to the kind of experiment: ATG_PPARg_TRANS: Attagene TRANS-FACTORIAL HepG2 Assay for human Peroxisome Proliferator-activated Receptor-gamma (PPARg) (AID 2283007; active means hit-call score of the fitted dose curve at least 0.9, where 1 is the maximum). In a few lines:
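Endpoint reflects upward reporter mRNA change versus DMSO controls. Setup: transiently transfected HepG2, GAL4-UAS reporters driven by chimeric NR-Gal4, 24 h incubation, RT-PCR with capillary electrophoresis read-out.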

Records with an inconclusive call do not appear. Activity calls are given as the source filed them. How the source made its calls, unless noted: active means hit-call score of the fitted dose curve at least 0.9, where 1 is the maximum; inactive means score below 0.9.

Sequence of Myc proto-oncogene protein (Homo sapiens) (P01106 whole entry, looked up, the tested form may be a part): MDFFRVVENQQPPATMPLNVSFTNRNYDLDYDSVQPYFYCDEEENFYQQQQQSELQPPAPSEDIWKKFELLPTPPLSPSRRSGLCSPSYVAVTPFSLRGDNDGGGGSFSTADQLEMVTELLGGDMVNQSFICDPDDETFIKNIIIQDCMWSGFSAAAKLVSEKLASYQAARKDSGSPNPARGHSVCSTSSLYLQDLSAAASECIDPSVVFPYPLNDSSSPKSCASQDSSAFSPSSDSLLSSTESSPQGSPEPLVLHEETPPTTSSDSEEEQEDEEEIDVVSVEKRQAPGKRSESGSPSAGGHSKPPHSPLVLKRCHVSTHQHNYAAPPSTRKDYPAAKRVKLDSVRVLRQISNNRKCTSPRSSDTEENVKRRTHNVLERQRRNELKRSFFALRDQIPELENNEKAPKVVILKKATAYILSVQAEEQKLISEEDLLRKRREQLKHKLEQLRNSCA
Sequence of Cellular tumor antigen p53 (Homo sapiens) (P04637 whole entry, looked up, the tested form may be a part): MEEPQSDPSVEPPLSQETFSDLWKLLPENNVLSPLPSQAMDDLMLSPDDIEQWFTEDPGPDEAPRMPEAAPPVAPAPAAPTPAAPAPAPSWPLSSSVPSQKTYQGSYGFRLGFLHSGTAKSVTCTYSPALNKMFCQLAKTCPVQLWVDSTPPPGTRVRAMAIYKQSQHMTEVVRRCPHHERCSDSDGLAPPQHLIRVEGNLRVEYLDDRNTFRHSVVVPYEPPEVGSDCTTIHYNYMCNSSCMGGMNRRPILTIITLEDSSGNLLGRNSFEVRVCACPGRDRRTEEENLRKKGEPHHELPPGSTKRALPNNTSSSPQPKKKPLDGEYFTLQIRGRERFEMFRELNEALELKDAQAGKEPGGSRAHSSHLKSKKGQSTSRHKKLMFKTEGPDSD
Sequence of human RAR-related Orphan Receptor gamma (RORg), RORC (gene 6097) (P51449 whole entry, looked up, the tested form may be a part): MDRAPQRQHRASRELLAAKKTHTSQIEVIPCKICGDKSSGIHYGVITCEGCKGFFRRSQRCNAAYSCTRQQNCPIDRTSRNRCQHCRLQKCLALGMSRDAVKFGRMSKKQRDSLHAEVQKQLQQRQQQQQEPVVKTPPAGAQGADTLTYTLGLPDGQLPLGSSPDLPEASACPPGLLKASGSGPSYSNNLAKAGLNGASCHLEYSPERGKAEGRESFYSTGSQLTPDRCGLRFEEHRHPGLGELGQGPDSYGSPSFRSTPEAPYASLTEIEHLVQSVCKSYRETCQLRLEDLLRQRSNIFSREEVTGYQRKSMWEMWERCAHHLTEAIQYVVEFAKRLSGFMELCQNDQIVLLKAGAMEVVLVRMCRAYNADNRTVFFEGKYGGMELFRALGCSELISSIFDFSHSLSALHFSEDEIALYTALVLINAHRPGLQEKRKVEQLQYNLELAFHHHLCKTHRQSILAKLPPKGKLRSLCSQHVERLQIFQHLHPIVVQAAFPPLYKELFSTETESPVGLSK
Sequence of human RAR-related Orphan Receptor beta (RORb), RORB (gene 6096) (Q92753 whole entry, looked up, the tested form may be a part): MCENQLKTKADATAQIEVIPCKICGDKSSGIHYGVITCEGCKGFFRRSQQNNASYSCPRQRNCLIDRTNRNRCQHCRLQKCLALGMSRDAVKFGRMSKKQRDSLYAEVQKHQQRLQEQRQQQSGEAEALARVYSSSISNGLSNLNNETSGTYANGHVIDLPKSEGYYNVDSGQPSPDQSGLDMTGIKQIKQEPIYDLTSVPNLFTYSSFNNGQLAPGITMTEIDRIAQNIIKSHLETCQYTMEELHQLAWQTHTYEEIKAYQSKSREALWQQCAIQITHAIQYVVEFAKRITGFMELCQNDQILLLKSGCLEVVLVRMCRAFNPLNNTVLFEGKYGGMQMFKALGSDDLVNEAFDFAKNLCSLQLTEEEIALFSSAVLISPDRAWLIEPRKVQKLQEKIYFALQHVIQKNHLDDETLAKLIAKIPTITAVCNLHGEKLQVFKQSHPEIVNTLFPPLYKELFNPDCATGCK
Sequence of Retinoic acid receptor alpha (Homo sapiens) (P10276 whole entry, looked up, the tested form may be a part): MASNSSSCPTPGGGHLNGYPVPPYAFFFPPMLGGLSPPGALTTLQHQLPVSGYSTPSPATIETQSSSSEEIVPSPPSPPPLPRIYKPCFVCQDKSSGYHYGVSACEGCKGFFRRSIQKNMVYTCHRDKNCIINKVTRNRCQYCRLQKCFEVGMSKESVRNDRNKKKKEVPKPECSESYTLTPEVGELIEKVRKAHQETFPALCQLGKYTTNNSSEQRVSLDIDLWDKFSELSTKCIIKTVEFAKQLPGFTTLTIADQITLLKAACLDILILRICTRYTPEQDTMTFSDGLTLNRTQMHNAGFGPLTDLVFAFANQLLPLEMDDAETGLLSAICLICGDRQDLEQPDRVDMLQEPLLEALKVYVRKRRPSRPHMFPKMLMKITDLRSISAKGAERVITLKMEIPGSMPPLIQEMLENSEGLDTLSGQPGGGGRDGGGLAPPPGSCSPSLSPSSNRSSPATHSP
Sequence of human Retinoic Acid Receptor gamma (RARg), RARG (gene 5916) (P13631 whole entry, looked up, the tested form may be a part): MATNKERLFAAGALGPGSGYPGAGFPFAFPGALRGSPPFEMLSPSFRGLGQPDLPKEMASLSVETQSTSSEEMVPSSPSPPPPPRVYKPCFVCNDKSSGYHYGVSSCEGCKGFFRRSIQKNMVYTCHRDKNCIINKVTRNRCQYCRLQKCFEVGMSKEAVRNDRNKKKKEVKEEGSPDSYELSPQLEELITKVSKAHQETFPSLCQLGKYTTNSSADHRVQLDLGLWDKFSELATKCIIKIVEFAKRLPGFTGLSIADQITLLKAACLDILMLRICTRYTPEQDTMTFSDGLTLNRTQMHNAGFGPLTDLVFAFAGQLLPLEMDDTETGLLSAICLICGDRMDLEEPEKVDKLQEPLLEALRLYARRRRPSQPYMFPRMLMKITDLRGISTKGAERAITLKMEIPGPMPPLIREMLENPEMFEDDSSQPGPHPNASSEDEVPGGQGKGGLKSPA
Sequence of Peroxisome proliferator-activated receptor gamma (Homo sapiens) (P37231 whole entry, looked up, the tested form may be a part): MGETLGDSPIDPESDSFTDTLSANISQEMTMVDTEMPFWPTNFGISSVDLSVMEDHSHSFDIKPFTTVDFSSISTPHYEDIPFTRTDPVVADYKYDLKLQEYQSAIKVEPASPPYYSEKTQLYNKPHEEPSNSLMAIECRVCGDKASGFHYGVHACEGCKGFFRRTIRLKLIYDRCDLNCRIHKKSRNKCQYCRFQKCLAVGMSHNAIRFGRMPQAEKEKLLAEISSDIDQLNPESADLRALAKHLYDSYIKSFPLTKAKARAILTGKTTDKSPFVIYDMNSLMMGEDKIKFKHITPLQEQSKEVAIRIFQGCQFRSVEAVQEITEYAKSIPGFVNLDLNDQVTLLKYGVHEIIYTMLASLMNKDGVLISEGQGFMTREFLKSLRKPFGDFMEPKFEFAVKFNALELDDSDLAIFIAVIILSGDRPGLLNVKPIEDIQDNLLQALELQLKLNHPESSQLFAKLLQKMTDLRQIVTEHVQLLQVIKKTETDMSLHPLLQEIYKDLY

`NC(=O)NO`: the result in assay [1], in assay [2], in [3], in [4], in [5] and in assay [6] was inactive. The outcome in [7], in [8], in assay [9], in assay [10], in [11] and in [12] was inactive. Besides, the call in [13] was inactive.

As for `CC(O)CN(CCN(CC(C)O)CC(C)O)CC(C)O` (centres undefined), the result in assay [1], in assay [2], in assay [14], in [3], in [4] and in assay [6] was inactive. In addition, the outcome in assay [7], in assay [8], in [15], in assay [10], in [11] and in assay [13] was inactive.

Regarding `Nc1cccc(N)c1`, the outcome in assay [1], in assay [2], in assay [4], in assay [6], in assay [8] and in assay [15] was inactive. The outcome in [9], in assay [10], in [11], in [16], in assay [12] and in [13] was inactive.

With `CCCC(=O)OCC`, the molecule was classed as inactive in assay [1], in assay [2], in [4], in assay [5], in assay [6] and in [8]. The result in assay [10] and in assay [17] was inactive.

As a reminder, the AC50 is the midpoint of the concentration-response curve, whichever way the signal moves. `CNCc1ccc(NC(=O)c2c[nH]c3c2C(=O)CCC3)cc1`: the call in assay [1], in assay [3], in assay [4], in assay [6], in assay [7] and in assay [8] was inactive. Also, the result in assay [9], in [10] and in [16] was inactive. The half-maximal activity concentration (AC50) in assay [2] is 56.6 µM (active).

As for `CC[C@H]1OC(=O)[C@H](C)[C@@H](O[C@H]2C[C@@](C)(OC)[C@@H](O)[C@H](C)O2)[C@H](C)[C@@H](O[C@@H]2O[C@H](C)C[C@H](N(C)C)[C@H]2O)[C@](C)(O)C[C@@H](C)C(=O)[C@H](C)[C@@H](O)[C@]1(C)O`, the result in assay [1], in assay [2], in assay [14], in [4], in assay [5] and in assay [6] was inactive. The result in assay [8], in [9], in [10], in assay [11] and in assay [12] was inactive.

For the molecule `CCCCCCCCCCCCCCCO`, the molecule was called inactive in assay [1], in assay [2], in assay [14], in [7], in assay [8] and in assay [13]. The results for the AC50 in [4], in assay [6] and in assay [10] were 35.6 µM (active), 36.5 µM (active) and 14.7 µM (active), respectively.

Consider `CCOc1cccc(-n2cc(C(=O)N3CCN(c4cc(C(=O)O)c5ccccc5c4)CC3)nc2-c2ccc(C)cc2)c1`, for which the call in assay [1], in assay [14] and in assay [7] was inactive. Further, the AC50 in [2] was 8.42 µM (active); in assay [4], 13.9 µM (active); in [5], 27.9 µM (active); in assay [6] it was 33.1 µM (active); in assay [8] it was 29.7 µM (active); in assay [10], 13.5 µM (active).
